Most compounds without a hit are left out; they make up all but 7.6% or so of the library.
Cy5 interf NS3h: Cy5 fluorescence interference, HCV helicase counter-screen; Cy5-dT15 DNA with NS3h; actives lie on both sides; signal over control mean, under 1 quenches; fluorescence interference ratio at 100 µM; hit rate 6% among 16,000; AID 720488;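 active = compound fluorescence over control fluorescence at most 0.8, a quencher, or at least a set upper limit, an enhancer; inactive = ratio between 0.8 and the set upper limit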
HCV NS3h FP: hepatitis C NS3 helicase inhibition, primary screen. inhibition, % at 100 µM. hit rate 1.6% among 16,000. NS3h Cy5-dT15 DNA binding, fluorescence polarization;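 active = inhibition above the average over every tested compound plus 3 SD, cut at about 40% in these data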
The depositor's hits bear a star.

SMILES	Cy5 interf NS3h	HCV NS3h FP
CCOC(=O)COc1c(C)cccc1C	1	-6
COc1cc(C=C2C(=O)N(C)C(=O)N(C)C2=O)ccc1Oc1ccc([N+](=O)[O-])cn1	0.79*	30
CC1=NN(C(=O)c2ccc(Cl)cc2)C(O)(c2cccnc2)C1 (stereo unspecified)	0.96	-4
COC(=O)c1cc(Br)cc(NC(C)=O)c1	1	0
COC(=O)COc1ccc(C=C2C(=O)NC(=S)NC2=O)cc1OC	1.1	40
COc1ccc(NC(=O)c2cccc(Cl)c2)cc1Cl	0.7*	22
CCN1C(=O)/C(=C\c2ccccc2OS(=O)(=O)c2ccccc2[N+](=O)[O-])SC1=S	0.95	6
O=C(c1cnn2c1NC(c1ccco1)CC2C(F)(F)F)N1CCN(Cc2ccccc2)CC1 (stereo unspecified)	0.7*	5
Cc1ccc(SCCc2ccncc2)cc1	0.99	-3
CCOc1cc(/C=C2/SC(=O)NC2=O)ccc1OCc1ccc(Cl)cc1	1	20
O=C(CN(c1cccc(Br)c1)S(=O)(=O)c1ccccc1)N1CCCC1	1.1	2
Cc1ccc(-c2nn(-c3ccccc3)cc2/C=C2\SC(N)=NC2=O)cc1	0.94	4
COc1ccc(CNC(=O)c2cnn3c2NC(c2ccco2)CC3C(F)(F)F)cc1 (stereo unspecified)	0.75*	14
O=C(Nc1ccccc1C(=O)Nc1ccc(Cl)cc1)c1cccs1	0.94	7
O=C(Nc1cccc(NC(=S)NC(=O)c2ccco2)c1)c1cccc(Cl)c1	1.1	-6
NC(=O)c1ccc[n+](CC(=O)c2cc3ccccc3oc2=O)c1	0.6*	-7
CC1(C)C(c2ccccc2)=[N+]([O-])C2(CCCCC/C2=N/NC(N)=S)N1O (stereo unspecified)	1	-5
Cc1cc(Nc2cc(Cl)cc(Cl)c2)n2ncnc2n1	0.91	-1
COc1c(Cl)cc(C(=O)Nc2ccc3oc(-c4ccccc4)nc3c2)cc1Cl	1.1	-37
COCCCN1C(=O)c2ccc3c4c(ccc(c24)C1=O)CC3	0.95	2
COC(=O)c1cc(C(=O)Nc2cc(OC)ccc2OC)cc([N+](=O)[O-])c1	1.1	9
COCCCN1C(=O)/C(=C/c2ccc(N(C)C)cc2)SC1=S	1	31
COc1ccc(N(CC(=O)Nc2ccc(Br)cc2)S(=O)(=O)c2ccc(OC)c(OC)c2)cc1	0.7*	10
Cc1cc(C)cc(OCC(=O)NCc2ccncc2)c1	1	6
Oc1ccc(/C=N\N2CCN(Cc3ccc(Cl)cc3)CC2)cc1O	0.98	6
SMILES	Cy5 interf NS3h	HCV NS3h FP
O=C1/C(=C/c2ccc(Br)o2)SC(=S)N1c1cccc(C(F)(F)F)c1	0.86	3
O=C(Nc1cccc(Cl)c1)Nc1nnc(/C=C/c2ccccc2Cl)s1	1	-15
Cc1ccc(/C=C2/N=C(c3sc4ccccc4c3Cl)OC2=O)cc1	1.1	-4
COc1ccc(S(=O)(=O)N(CC(=O)Nc2cccc3ccccc23)c2ccc(C)cc2)cc1OC	0.68*	28
Cc1ccc(OCCSc2nnnn2-c2ccccc2)cc1	0.97	-4
CS(=O)(=O)N1CCN(CCCc2ccccc2)CC1	1	-5
CCOC(=O)N(Cc1ccccc1)C(C(=O)O)C(C(=O)O)N(Cc1ccccc1)C(=O)OCC (stereo unspecified)	0.97	0
Cc1ccc(CNC(=O)C(=O)NCc2ccncc2)cc1	1	-4
Cn1c(CC(O)(c2ccccc2)c2ccccc2)nc2ccccc21	1.1	12
COc1ccc(/C=C2\SC(=S)N(CC(C)C)C2=O)c(OC)c1	0.87	15
O=C1NN(c2ccccc2)C(=O)/C1=C/c1cccc2ccccc12	1	19
COc1ccc(NC(=O)COc2cccc3ccccc23)cc1	0.77*	16
O=C(Nc1c(C(=O)N2CCN(Cc3ccccc3)CC2)cnn1-c1ccccc1)c1cccc(F)c1	1.3*	7
COc1ccc(C(=O)/C=C/Nc2ccc(Cl)cc2[N+](=O)[O-])cc1OC	0.22*	0
Cc1cccc(-c2cc(NC(=O)c3ccc(Cl)cc3Cl)n[nH]2)c1	0.81	2
O=C(NC(c1ccccc1)c1ccccc1)C1CC1c1ccccc1 (stereo unspecified)	0.68*	14
CCC(CO)Nc1cc(Cl)ccc1[N+](=O)[O-] (stereo unspecified)	0.69*	14
CNC(=O)C(C)NC(=O)C12CC3CC(CC(C3)C1)C2 (stereo unspecified)	1.1	0
COC(=O)c1nnn(-c2cc3nccnc3cc2F)c1C(=O)OC	0.72*	6
COc1ccc(C(=O)Nc2ccc(Cl)cc2C)cc1OC	0.78*	9
COc1ccc(OC)c(C2C3=C(CC(C)(C)CC3=O)OC3=C2C(=O)CC(C)(C)C3)c1	1.1	3
COc1ccccc1CNC(=O)C1CC(=O)N(c2ccc(C)cc2)C1 (stereo unspecified)	1.1	11
CC(CCC(=O)Nc1nc2ccccc2s1)CC(=O)Nc1nc2ccccc2s1 (stereo unspecified)	0.98	7
CCOc1ccc(N(CC(=O)Nc2ccccc2OCC)S(=O)(=O)c2ccc(SC)cc2)cc1	0.91	11
COc1cc(/C=C2/SC(=S)N(CCC(=O)Nc3ccccc3C(=O)O)C2=O)cc(OC)c1OC	0.9	17
SMILES	Cy5 interf NS3h	HCV NS3h FP
CCC12c3ccccc3C(c3ccccc31)C1C(=O)N(c3cc(Cl)ccc3C)C(=O)C12 (stereo unspecified)	1	-4
CCOc1ccc(NC(=O)c2cccc(Oc3ccccc3)c2)c([N+](=O)[O-])c1	1.1	7
CCCc1c(C)c2c(OCC(=O)O)cc(OCC(=O)O)cc2oc1=O	0.76*	13
O=C1C(Cl)=CC(=NS(=O)(=O)c2ccc(Cl)cc2)c2ccccc21	0.87	-4
O=C(c1ccc(F)cc1)c1ccc(NS(=O)(=O)c2ccc(Cl)cc2)cc1	1.2*	-3
O=C1S/C(=C/c2ccc3c(c2)OCO3)C(=O)N1CN1CCCC1	0.57*	-8
Cc1cc(C)c(S(=O)(=O)Nc2cc(Cl)c3oc4c(c3c2)C(=O)CCC4)c(C)c1	0.97	7
Cc1nc2cc(-c3ccco3)[nH]n2c(=O)c1C	0.77*	9
CC(=O)Nc1ccc(C(=O)Nc2ccc([N+](=O)[O-])cc2)cc1	0.74*	-4
C=CCN(CC=C)C(=O)c1ccccc1	1.1	-15
Cc1cccc(/C(N)=N\OC(=O)c2ccc(I)cc2)c1	1.1	13
CC(=O)Nc1ccc2oc(-c3cccc(Cl)c3)nc2c1	1.2*	-20
CC1=C(C(=O)Nc2ccc(C)cc2)C(c2ccc(C(C)C)cc2)NC(=S)N1 (stereo unspecified)	1	11
Cc1ccc(-c2nnc(Nc3ccc4c(c3)nc(C)n4C)c3ccccc23)cc1	0.71*	5
O=C(Nc1cccc(C(F)(F)F)c1)c1ccc(Cl)cc1Cl	0.82	-3
Cc1ccc(-n2nc(C)c(-c3cccc([N+](=O)[O-])c3)c2C)cc1Cl	0.65*	7
CCSc1nnc(NC(=O)c2ccc(Br)o2)s1	0.77*	10
CC(=O)Nc1ccc(-c2nc(-c3ccccc3)c3cc(NC(C)=O)ccc3n2)cc1	0.95	11
O=C1/C(=C/c2ccc(I)o2)SC(=S)N1c1ccccc1	0.69*	13
Cc1onc(-c2ccccc2Cl)c1C(=O)NCCNc1c(Cl)cccc1[N+](=O)[O-]	0.97	13
Cc1ccc(NC(=S)NC(=O)c2sc3ccccc3c2Cl)cc1	1.1	11
C=CCc1ccccc1OCCOc1c(Br)cc(/C=C2/SC(=S)N(C)C2=O)cc1OC	1	-1
CC(=O)CCc1c(C)[nH]c2c(Cl)cccc2c1=S	0.98	3
Cc1ccc(SCC(=O)Nc2cccc([N+](=O)[O-])c2)cc1	0.95	13

Screening results from PubChem BioAssay.
